The text below walks through data of PubChem BioAssay (NCATS).

Structures are written as SMILES. Results filed as inconclusive are left out. Where a call stands in place of a potency, no number is given. Activity calls are given as the source filed them. Calls come from the whole dose curve; as a rule, active = well fitted cell-killing curve with a large enough effect; inconclusive = small, poorly fitted or top-dose-only effect, or effect the other way; inactive = no such curve, though single readings can be large or run the other way.
Potency is the fitted concentration of half-maximal effect.

This assay in a line: Quantitative High-Throughput drug screen in 47 multiple myeloma cell lines against the NCATS MIPE library collection: INA6_PLB cell viability assay (AID 1918965; note: nearly all actives have a fitted effect of over 55% in size). Particulars: INA6 myeloma viability, CellTiter-Glo ATP luminescence, 48 h; series mostly up to 45.8 µM. The text has this: PI: Beverly A. Mock Ph.D.
Laboratory of Cancer Biology and Genetics,
Center for Cancer Research, National Cancer Institute,
National Institute of Health, Bethesda, Maryland
Drug resistance and disease progression are common in multiple myeloma (MM) patients, underscoring the need for new therapeutic combinations. […] We hypothesized that effective combinations would reduce MYC expression and enhance p16 activity. […] These preclinical data identify potentially useful drug combinations for evaluation in drug-resistant MM and reveal potential mechanisms of combined drug sensitivity.
Described herein is the primary MIPE qHTS used to cherrypick compounds. Validated compounds were then further tested for potential synergistic activiy.
[1] Peat TJ, Gaikwad SM, Dubois W, Gyabaah-Kessie N, Zhang S, Gorjifard S, Phyo Z, Andres M, Hughitt VK, Simpson RM, Miller MA, Girvin AT, Taylor A, Williams D, D'Antonio N, Zhang Y, Rajagopalan A, Flietner E, Wilson K, Zhang X, Shinn P, Klumpp-Thomas C, McKnight C, Itkin Z, Chen L, Kazandijian D, Zhang J, Michalowski AM, Simmons JK, Keats J, Thomas CJ, Mock BA. Drug combinations identified by high-throughput screening promote cell cycle transition and upregulate Smad pathways in myeloma. Cancer Lett. 2023 Aug 1;568:216284. doi: 10.1016/j.canlet.2023.216284. Epub 2023 Jun 24. PMID: 37356470; PMCID: PMC10408729.
SEQUENCE No. (e.g., 1, 2, 3, etc.); […] (e.g., Cells, Incubation, Reagent, etc.); VALUE and DESCRIPTION.
1; Cells; 5 uL; white, solid bottom 1536-well Greiner assay plate.
2; Compounds; 23 nL; Kalypsis pin tool (Wako USA) equipped with a 1536-well pin head to transfer to the assay plates.
3; Incubation; 48 hours; 37C incubation.
4; Reagent;5uL; CellTiter Glo (Promega).
5; Detector; 425V; Luminescence; Viewlux PerkinElmer.
NOTES (numbers refer to Sequence numbers above)
1. The cell-based screening methods employed in this study were like those previously published. Briefly, the corresponding myeloma cell lines were screened in 1,536-well plates with 500 cells, 5-uL per well for inhibition of cell viability (assessed by measuring ATP levels with CellTiterGlo).
2. NCATS MIPE 4.0 library of approved and investigational drugs were added using the Kalypsis pin tool. Wells treated with DMSO only for 100% viability and media only wells for 0% viability were used as controls.
3. The assay plates were covered and incubated for 48 hours in a 37C, 5% CO2 incubator with controlled humidity.
4. After 48 hours, CellTilter-GloTM luminescent substrate mix (Promega) reagent was added to the assay plate and plates we incubated for 5 min at room temperature.
5. Signal was measured as median relative luminescence units on a ViewLux (PerkinElmer) multiplate reader.
[1] Heske CM, Davis MI, Baumgart JT, Wilson K, Gormally MV, Chen L, Zhang X, Ceribelli M, Duveau DY, Guha R, Ferrer M, Arnaldez FI, Ji J, Tran HL, Zhang Y, Mendoza A, Helman LJ, Thomas CJ. Matrix Screen Identifies Synergistic Combination of PARP Inhibitors and Nicotinamide Phosphoribosyltransferase (NAMPT) Inhibitors in Ewing Sarcoma. Clin Cancer Res. 2017 Dec 1;23(23):7301-7311. doi: 10.1158/1078-0432.CCR-17-1121. Epub 2017 Sep 12. PMID: 28899971; PMCID: PMC6636827.
(In ATP-based viability assays light output follows the ATP content of the culture.)
Regarding `CN1CCN(c2c(F)cc3c(=O)c(C(=O)O)cn4c3c2OCN4C)CC1`, the Potency result was “inactive”.
For `CC(C)(C#N)c1cc(Cn2cncn2)cc(C(C)(C)C#N)c1`, the Potency result is “inactive”.
For `COc1cc([C@@H]2c3cc4c(cc3[C@H](O)[C@H]3COC(=O)[C@H]23)OCO4)cc(OC)c1OC`, the Potency entry is “inactive”.
On to `CC(=O)[C@H]1CC[C@H]2[C@@H]3CCC4=CC(=O)CC[C@]4(C)[C@H]3CC[C@]12C`, for which the Potency was 16.6 µM (active).
Turning to `OC(Cn1cncn1)(Cn1cncn1)c1ccc(F)cc1F`, the Potency result is “inactive”.
`CCCOc1ccc(C(=O)OCCN(CC)CC)cc1N`: the Potency entry is “inactive”.
With `CCc1c2c(nc3ccc(OC(=O)N4CCC(N5CCCCC5)CC4)cc13)-c1cc3c(c(=O)n1C2)COC(=O)[C@]3(O)CC`, the Potency is 0.469 µM (active).
Regarding `CC(N)C12CC3CC(CC(C3)C1)C2` (stereo not given), the Potency entry is “inactive”.
Then `COc1cc2nc(N3CCCN(C)CC3)nc(NC3CCN(Cc4ccccc4)CC3)c2cc1OC`, with 2.35 µM (active); and `CCn1cc(C(=O)O)c(=O)c2cc(F)c(N3CCNCC3)cc21`, with “inactive”; and `COc1ccccc1OCC(O)COC(N)=O` (stereo not given), with “inactive”.
Take `CN(C)c1ccc(C(=C2C=CC(=[N+](C)C)C=C2)c2ccc(N(C)C)cc2)cc1`: the Potency was 0.0093 µM (active).
`C[C@@H]1CN(c2c(F)c(N)c3c(=O)c(C(=O)O)cn(C4CC4)c3c2F)C[C@H](C)N1`: the Potency entry was “inactive”.
Then `Cc1ncc([N+](=O)[O-])n1CCO`, with “inactive”; and `CN(CCOc1ccc(CC2SC(=O)NC2=O)cc1)c1ccccn1` (stereo not given), with “inactive”.
Then `COc1cc(NS(=O)(=O)c2ccc(N)cc2)nc(OC)n1`, with “inactive”; and `NC(N)=NC(N)=NCCc1ccccc1`, with 20.9 µM (active).
As to `CO[C@@]12[C@H](COC(N)=O)C3=C(C(=O)C(C)=C(N)C3=O)N1C[C@@H]1N[C@@H]12`, the Potency was 20.9 µM (active).
In the case of `Cc1noc(NS(=O)(=O)c2ccc(N)cc2)c1C`, the Potency result was “inactive”.
In the case of `Nc1ccc(S(=O)(=O)Nc2ccccn2)cc1`, the Potency entry is “inactive”.
As to `N[C@@H](C(=O)N[C@@H]1C(=O)N2C(C(=O)O)=C(Cl)CS[C@H]12)c1ccccc1`, the Potency result was “inactive”.
Then `Cn1c(=O)c2c(ncn2CC(O)CO)n(C)c1=O` (stereo not given), with “inactive”; and `CC1=NN(c2ccccc2)C(=O)C1`, with 13.2 µM (active); and `Nc1nc(=S)c2[nH]cnc2[nH]1`, with 0.469 µM (active).
Turning to `COc1ccc2c(c1)c(CC(=O)OCC(=O)O)c(C)n2C(=O)c1ccc(Cl)cc1`, the Potency entry is “inactive”.
As for `O=C(O)C1CCCN(CCC=C(c2ccccc2)c2ccccc2)C1` (stereo not given), the Potency entry was “inactive”.
With `Oc1c(Cl)cc(Cl)c2cccnc12`, the Potency was 16.6 µM (active).
`O=C(N[C@H](CO)[C@H](O)c1ccc([N+](=O)[O-])cc1)C(Cl)Cl`: the Potency entry is “inactive”.
As for `CCOC(=O)[C@H](CCc1ccccc1)N[C@H]1CS[C@H](c2cccs2)CN(CC(=O)O)C1=O`, the Potency was 2.96 µM (active).
Consider `COc1ccc(-c2ccc3cc(C(=O)O)ccc3c2)cc1C12CC3CC(CC(C3)C1)C2`, for which the Potency result is “inactive”.
In the case of `O=S(=O)(O)CCS`, the Potency entry was “inactive”.
For `NC(=O)c1cccc(N)c1`, the Potency result was “inactive”.
In the case of `CNC(=O)c1cc(Oc2ccc(NC(=O)Nc3ccc(Cl)c(C(F)(F)F)c3)cc2)ccn1`, the Potency is 13.2 µM (active).
As for `CNS(=O)(=O)CCc1ccc2[nH]cc(C3CCN(C)CC3)c2c1`, the Potency is 2.09 µM (active).
`CCCc1cc(C(N)=S)ccn1`: the Potency result is “inactive”.
Consider `Cc1cc(NS(=O)(=O)c2ccc(N)cc2)no1`, for which the Potency result was “inactive”.
On to `CCN[C@H]1C[C@H](C)S(=O)(=O)c2sc(S(N)(=O)=O)cc21`, for which the Potency result is “inactive”.
`CCn1cc(C(=O)O)c(=O)c2cc(F)c(N3CCNCC3)nc21`: the Potency result is “inactive”.
Take `CCCCCCNC(=O)n1cc(F)c(=O)[nH]c1=O`: the Potency was 11.8 µM (active).
Then `C[C@@H]1C[C@H]2[C@@H]3CCC4=CC(=O)C=C[C@]4(C)[C@@]3(Cl)[C@@H](O)C[C@]2(C)[C@@]1(OC(=O)c1ccco1)C(=O)CCl`, with 2.96 µM (active).
